This is a sample that favours compounds with a hit; in the whole collection about 2% have one here.
aSyn rescue: alpha-synuclein toxicity inhibition in yeast | Potency, µM (highest dose often 46.1 µM), for the others: at the highest dose growth rescue (activation), most hits filed as activators | actives 0.14% (n = 370,000) | Yeast expressing alpha-synuclein, growth rescue, BacTiter-Glo, 24 h | AID 652106; also: potency is read from the fitted curve at half-maximal effect; % of control where 0% means no effect; nearly all actives have a fitted effect of over 65% in size
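Screening used galactose-induced yeast with toxic alpha-synuclein levels, exposed to compound for 24 hr at 30 deg C. Cell growth, read with BacTiter-Glo luminescence, gave the measured signal.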
IDH1 R132H inh: human IDH1 R132H inhibition. O75874. IDH1-R132H enzyme, NADPH consumption, diaphorase/resazurin fluorescence. Potency, µM (doses to about 76.6 µM), without a hit: top-dose activity change, negative = inhibition, most hits filed as inhibitors. actives 0.093% (n = 390,000). AID 602179; also: potency is read from the fitted curve at half-maximal effect; % is scaled to controls: 0 for no effect and ±100 for the full control effect; nearly all actives have a fitted effect of over 65% in size
Target sequence (O75874 whole entry R132H, stated change not applied): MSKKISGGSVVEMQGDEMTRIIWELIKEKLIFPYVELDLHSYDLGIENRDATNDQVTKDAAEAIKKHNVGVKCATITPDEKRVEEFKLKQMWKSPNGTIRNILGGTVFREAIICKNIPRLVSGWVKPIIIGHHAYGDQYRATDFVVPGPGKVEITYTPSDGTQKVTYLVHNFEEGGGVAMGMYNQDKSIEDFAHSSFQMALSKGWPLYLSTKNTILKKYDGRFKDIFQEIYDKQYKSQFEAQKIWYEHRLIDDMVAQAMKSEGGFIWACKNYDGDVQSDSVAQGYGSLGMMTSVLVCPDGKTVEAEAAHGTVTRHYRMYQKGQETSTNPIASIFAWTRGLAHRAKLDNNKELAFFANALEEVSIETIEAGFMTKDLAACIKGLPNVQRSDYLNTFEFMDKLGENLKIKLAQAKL
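IDH1-R132H (0.5 ug/mL) preincubated 30 min with compound, then NADPH (0.016 mM) and alpha-KG (2 mM) added; 80 min at RT, pH 7.5. Remaining NADPH coupled via diaphorase/resazurin to fluorescence (540/590 nm); concentration-response curves normalized to no-enzyme control.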
TDP43 rescue: rescues yeast growth from TDP-43 toxicity; TDP-43 expressing yeast growth rescue, BacTiter-Glo, 24 h; Potency, µM (highest dose often 46.1 µM), without a hit: at the highest dose growth rescue (activation), usual class: activators; actives 1.8% (n = 410,000); also: potency is read from the fitted curve at half-maximal effect; % of control where 0% means no effect; nearly all actives have a fitted effect of over 50% in size
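Galactose-induced TDP-43 yeast, OD600=0.02, compound pinned; 24 hr, 30 deg C; BacTiter-Glo luminescence for growth. Inhibitors of TDP-43 toxicity read as activators.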
FUS suppressor: FUS proteinopathy suppression in yeast; S. cerevisiae FUS-expressing, growth rescue, OD600, 24 h; Potency, µM (series often up to 76.6 µM), usual class: activators; actives 0.24% (n = 390,000);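 also: potency is read from the fitted curve at half-maximal effect; plate controls were DMSO vehicle for no effect and reference control for full effect; nearly all actives have a fitted effect of over 55% in size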
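Galactose (2%) drives FUS expression in yeast precultured in raffinose; seeding density OD 0.005. Test compounds incubated 24hr at 30C and 99% humidity before absorbance at 600 nm was measured.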
Abeta rescue: A-beta toxicity reversal in yeast | Potency, µM (titrated, usually from 46.1 µM), usual class: activators | actives 0.063% (n = 410,000) | AID 1347071 | yeast expressing A-beta42, growth rescue, OD600, 48 h; response scale: 0% DMSO, 100% iron-clioquinol control; also: potency is read from the fitted curve at half-maximal effect; nearly all actives have a fitted effect of over 55% in size
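Yeast A-beta toxicity model in growth medium with pinned compounds, 48 h at 30 C; growth read as absorbance at 600 nm. Normalized to FeCl3/clioquinol equimolar mix (positive) and DMSO (negative).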
LDHA inh: inhibitors of human lactate dehydrogenase A. P00338. purified LDHA, NADH/diaphorase-resazurin fluorescence; hits give low values. activity change, % (values are at about 110 or 230 µM). actives 0.15% (n = 480,000); in the data active = activity change below about -30%; inconclusive = mostly about -25% to -30%;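 also: plate controls were DMSO wells for no effect and wells without enzyme for full effect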
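LDH5 2 nM; NADH 0.06 mM, pyruvate 0.2 mM; 200 mM Tris pH 7.4, EDTA, Tween-20; 5 min RT. Detection: diaphorase 0.133 mg/mL + resazurin 37 µM, fluorescence ex540/em590 at 0 and 20 min; normalized to enzyme-free and DMSO wells.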
IDH1 autofl: interferes with resorufin fluorescence in IDH1 counter-screen; shares compounds with IDH1 R132H inh; Resorufin detection reagent fluorescence interference, cell-free; inhibition of signal, % at 51.2 µM; 750 tested, under 10 active; AID 623980;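 also: 0% = wells with normal resorufin and full inhibition = wells lacking resorufin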
IDH1 WT: selectivity of mutant IDH1 inhibitors: human wild-type IDH1 | shares compounds with IDH1 R132H inh | WT IDH1 enzyme, NADPH diaphorase/resazurin fluorescence | Potency, µM (doses to about 115 µM), for the others: top-dose activity change, negative = inhibition, hits mostly inhibitors | actives 9% (n = 750) | AID 623995;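 also: potency is read from the fitted curve at half-maximal effect; 0% = full WT IDH1 enzyme control and full inhibition = no enzyme wells; nearly all actives have a fitted effect of over 55% in size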
Target sequence (O75874 whole entry, looked up): as the sequence (O75874 whole entry R132H, stated change not applied) above, with H132R counted along it
IDH1 R132H conf: confirmation of human mutant IDH1 inhibitors; IDH1 R132H enzyme, NADPH diaphorase/resazurin fluorescence; Potency, µM (top dose mostly 76.6 µM), without a hit: top-dose activity change, negative = inhibition, usual class: inhibitors; shares compounds with IDH1 R132H inh; actives 83% (n = 750); also: potency is read from the fitted curve at half-maximal effect; nearly all actives have a fitted effect of over 50% in size
An asterisk follows results filed as active; i = inactive; ? = inconclusive; / = no result shown. Unless noted, calls follow the shape of the dose curve; as a rule, active = well fitted curve in the direction sought with a large enough effect; inconclusive = small, poorly fitted or top-dose-only effect, or another doubt; inactive = no such curve, though single readings can be large; an effect the other way counts as inactive or inconclusive.

SMILES | aSyn rescue | IDH1 R132H inh | TDP43 rescue | FUS suppressor | Abeta rescue | LDHA inh | IDH1 autofl | IDH1 WT | IDH1 R132H conf
Cc1cccc(C)c1NC(=O)CN(C)Cc1cc(=O)oc2c(C)c(O)ccc12 | / | / | / | / | / | -1 | / | / | /
Cc1cccc(N2CCN(c3nc4ccccc4c4nnc(C)n34)CC2)c1C | / | 9% | 20% | i | i | 2 | / | / | /
Cc1c(Br)cnn1CCc1nnc(Nc2ccn(Cc3ccccc3Cl)n2)s1 | / | / | / | / | / | 7 | / | / | /
Clc1ccc(N/N=C/C(Br)=C/c2ccccc2)cc1 | / | / | / | / | / | 10 | / | / | /
CSC1=C(C#N)C(c2ccccc2C)C(C#N)=C(N)N1 (stereo not given) | 9% | ? | 18% | i | i | -36* | 6 | 116% | 45µM*
Cc1ccc(NC(=O)/C(C#N)=C\c2ccccc2OC(F)F)cc1 | / | / | / | / | / | 1 | / | / | /
O=C(c1ccc(Cl)cc1)c1c[nH]c(C(=O)C(Cl)(Cl)Cl)c1 | 0% | ? | -20% | i | i | -1 | -11 | 1% | 25µM*
Cc1ccc(-c2ccc(/C=C3\C(=O)ON=C3c3ccccc3)o2)c([N+](=O)[O-])c1 | 9% | 52µM* | ? | i | i | -15 | 7 | 79µM* | 35µM*
CCNC(=O)/C(C#N)=C/c1c(N2CCOCC2)nc2ccccn2c1=O | -1% | 4% | 21% | i | i | -1 | / | / | /
COc1ccc(C2c3c(-c4cc(Cl)c(C)cc4O)n[nH]c3C(=O)N2Cc2cccnc2)cc1OC (stereo not given) | -2% | ? | 22% | / | i | -1 | 8 | 5% | 28µM*
O=C1c2[nH]nc(-c3ccccc3O)c2C(c2cccc(Cl)c2)N1CC1CCCO1 (stereo not given) | 1% | ? | -10% | / | i | 4 | 10 | 0% | 40µM*
Cc1cc(C)c(O)c(-c2n[nH]c3c2C(c2cccc(O)c2)N(Cc2ccco2)C3=O)c1 (stereo not given) | -1% | 16µM* | -9% | 32µM* | i | -1 | -8 | 50µM* | 22µM*
Cc1ccc(N(C(=O)c2nsc(Cl)c2Cl)C(C(=O)NC2CCCC2)c2ccc(O)cc2)cc1C (stereo not given) | -7% | ? | 0% | ? | i | -7 | 1 | 16% | 14µM*
O=C(NC1CCCCC1)C(c1cccs1)N(C(=O)c1ccco1)c1ccc2c(c1)OCCO2 (stereo not given) | 4% | ? | 4% | i | i | 9 | -1 | -20% | ?
CC(C)(C)C1CCc2c(sc(NC(=O)c3ccco3)c2C(N)=O)C1 (stereo not given) | 0% | -4% | 13% | i | i | -5 | / | / | /
CC(C)CNCc1ccc(-c2ccccc2)o1 | / | / | / | / | / | 2 | / | / | /
O=C(O)c1ccccc1CSc1nc2ccccc2o1 | 6% | -1% | ? | i | i | -6 | / | / | /
COc1ccc(-c2nn(-c3ccccc3)cc2/C=C2/SC(=S)N(CCC(=O)O)C2=O)c(C)c1 | -47% | 46µM* | -12% | i | i | -23 | 2 | ? | 35µM*
CCCCCn1c(=N)c(S(=O)(=O)c2ccccc2)cc2c(=O)n3ccccc3nc21 | -5% | 20µM* | 18% | i | i | -10 | 2 | 5% | 7.9µM*
